Experimental data from ChEMBL document CHEMBL1961873, “Compounds: GSK PKIS; Assays: Nanosyn kinase panel” (2012).

Columns and labels:
[1] = biological target: Tyrosine-protein kinase Fyn (Homo sapiens) (UniProt P06241); settings: at 1 µM
[2] = biological target: Tyrosine-protein kinase HCK (Homo sapiens) (UniProt P08631); settings: at 0.1 µM
[3] = biological target: Tyrosine-protein kinase HCK (Homo sapiens) (UniProt P08631); settings: at 1 µM
[4] = biological target: Insulin-like growth factor 1 receptor (Homo sapiens) (UniProt P08069); settings: at 0.1 µM
[5] = biological target: Insulin-like growth factor 1 receptor (Homo sapiens) (UniProt P08069); settings: at 1 µM
[6] = biological target: Insulin receptor (Homo sapiens) (UniProt P06213); settings: at 0.1 µM
[7] = biological target: Insulin receptor (Homo sapiens) (UniProt P06213); settings: at 1 µM
[8] = biological target: Insulin receptor-related protein (Homo sapiens) (UniProt P14616); settings: at 0.1 µM
[9] = biological target: Insulin receptor-related protein (Homo sapiens) (UniProt P14616); settings: at 1 µM
[10] = biological target: T1, Tyrosine-protein kinase ITK/TSK (Homo sapiens) (UniProt Q08881); settings: at 0.1 µM;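 further: mean percent inhibition of ITK from the GSK PKIS screen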
T1 sequence (whole entry): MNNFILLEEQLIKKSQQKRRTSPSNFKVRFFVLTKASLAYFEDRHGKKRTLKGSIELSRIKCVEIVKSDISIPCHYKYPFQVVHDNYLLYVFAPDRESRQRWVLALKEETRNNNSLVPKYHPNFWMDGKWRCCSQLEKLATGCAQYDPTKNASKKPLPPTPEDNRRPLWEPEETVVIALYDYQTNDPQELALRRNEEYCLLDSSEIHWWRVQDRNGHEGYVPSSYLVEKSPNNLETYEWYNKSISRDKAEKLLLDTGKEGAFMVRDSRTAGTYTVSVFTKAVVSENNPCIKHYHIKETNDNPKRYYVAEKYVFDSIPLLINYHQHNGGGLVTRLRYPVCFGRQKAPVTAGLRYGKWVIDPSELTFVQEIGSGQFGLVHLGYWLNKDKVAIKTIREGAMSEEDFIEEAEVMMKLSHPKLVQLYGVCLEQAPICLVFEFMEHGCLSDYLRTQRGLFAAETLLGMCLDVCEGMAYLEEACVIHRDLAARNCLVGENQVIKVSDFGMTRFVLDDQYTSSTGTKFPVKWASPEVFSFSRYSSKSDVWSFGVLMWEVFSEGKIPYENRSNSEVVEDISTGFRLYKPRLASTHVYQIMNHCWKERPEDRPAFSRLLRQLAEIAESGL

Tyrosine-protein kinase HCK (Homo sapiens), sequence (P08631 2-526 limits assumed): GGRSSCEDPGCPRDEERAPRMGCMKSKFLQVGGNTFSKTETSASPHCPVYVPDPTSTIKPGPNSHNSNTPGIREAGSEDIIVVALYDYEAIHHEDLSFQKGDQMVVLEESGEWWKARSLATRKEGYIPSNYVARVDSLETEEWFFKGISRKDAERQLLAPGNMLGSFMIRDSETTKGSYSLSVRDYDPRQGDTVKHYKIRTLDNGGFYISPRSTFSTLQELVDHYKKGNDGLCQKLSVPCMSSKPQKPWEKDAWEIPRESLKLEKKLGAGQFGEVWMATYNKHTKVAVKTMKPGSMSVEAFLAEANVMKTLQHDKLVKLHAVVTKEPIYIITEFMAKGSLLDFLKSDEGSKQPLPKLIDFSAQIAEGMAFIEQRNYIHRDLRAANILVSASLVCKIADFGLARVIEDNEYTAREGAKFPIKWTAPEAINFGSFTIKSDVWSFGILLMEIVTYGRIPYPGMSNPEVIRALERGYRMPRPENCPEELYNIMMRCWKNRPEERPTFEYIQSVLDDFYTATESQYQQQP
Insulin-like growth factor 1 receptor (Homo sapiens), sequence (P08069 31-736 limits assumed): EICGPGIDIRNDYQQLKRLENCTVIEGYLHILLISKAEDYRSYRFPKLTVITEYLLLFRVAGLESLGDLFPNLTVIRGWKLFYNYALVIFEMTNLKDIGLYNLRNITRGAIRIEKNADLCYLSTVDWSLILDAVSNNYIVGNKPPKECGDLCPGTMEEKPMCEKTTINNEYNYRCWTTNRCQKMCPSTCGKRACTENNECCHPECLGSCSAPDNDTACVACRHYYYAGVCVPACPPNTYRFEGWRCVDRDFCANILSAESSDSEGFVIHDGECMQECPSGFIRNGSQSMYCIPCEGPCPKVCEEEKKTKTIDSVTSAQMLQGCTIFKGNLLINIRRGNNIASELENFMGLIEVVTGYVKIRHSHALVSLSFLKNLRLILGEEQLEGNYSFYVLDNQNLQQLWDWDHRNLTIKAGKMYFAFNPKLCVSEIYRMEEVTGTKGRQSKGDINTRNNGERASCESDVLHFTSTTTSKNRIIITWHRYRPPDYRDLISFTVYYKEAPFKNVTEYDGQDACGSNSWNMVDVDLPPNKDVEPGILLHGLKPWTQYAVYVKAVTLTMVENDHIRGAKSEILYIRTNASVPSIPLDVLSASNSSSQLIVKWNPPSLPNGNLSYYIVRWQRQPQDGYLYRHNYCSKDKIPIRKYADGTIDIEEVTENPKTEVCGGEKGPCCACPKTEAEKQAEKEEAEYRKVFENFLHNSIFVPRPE
Insulin-like growth factor 1 receptor (Homo sapiens), sequence (P08069 741-1367 limits assumed): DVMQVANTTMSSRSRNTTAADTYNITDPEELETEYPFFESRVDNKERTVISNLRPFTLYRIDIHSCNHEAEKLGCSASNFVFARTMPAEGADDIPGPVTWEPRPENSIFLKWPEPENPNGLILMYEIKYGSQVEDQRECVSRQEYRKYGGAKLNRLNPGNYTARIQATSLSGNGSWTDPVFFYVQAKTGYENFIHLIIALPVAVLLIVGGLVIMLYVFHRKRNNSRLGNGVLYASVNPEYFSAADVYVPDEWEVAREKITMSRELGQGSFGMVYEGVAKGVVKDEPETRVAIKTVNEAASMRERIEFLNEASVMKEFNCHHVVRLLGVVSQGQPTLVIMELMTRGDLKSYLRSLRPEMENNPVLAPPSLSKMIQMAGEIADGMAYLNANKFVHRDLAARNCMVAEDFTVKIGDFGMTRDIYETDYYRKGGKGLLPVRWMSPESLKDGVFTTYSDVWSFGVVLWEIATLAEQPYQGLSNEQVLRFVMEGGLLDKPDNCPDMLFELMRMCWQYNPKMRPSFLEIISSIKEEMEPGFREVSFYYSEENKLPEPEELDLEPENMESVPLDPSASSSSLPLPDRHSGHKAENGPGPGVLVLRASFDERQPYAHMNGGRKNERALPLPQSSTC
Insulin receptor (Homo sapiens), sequence (P06213 28-758 limits assumed): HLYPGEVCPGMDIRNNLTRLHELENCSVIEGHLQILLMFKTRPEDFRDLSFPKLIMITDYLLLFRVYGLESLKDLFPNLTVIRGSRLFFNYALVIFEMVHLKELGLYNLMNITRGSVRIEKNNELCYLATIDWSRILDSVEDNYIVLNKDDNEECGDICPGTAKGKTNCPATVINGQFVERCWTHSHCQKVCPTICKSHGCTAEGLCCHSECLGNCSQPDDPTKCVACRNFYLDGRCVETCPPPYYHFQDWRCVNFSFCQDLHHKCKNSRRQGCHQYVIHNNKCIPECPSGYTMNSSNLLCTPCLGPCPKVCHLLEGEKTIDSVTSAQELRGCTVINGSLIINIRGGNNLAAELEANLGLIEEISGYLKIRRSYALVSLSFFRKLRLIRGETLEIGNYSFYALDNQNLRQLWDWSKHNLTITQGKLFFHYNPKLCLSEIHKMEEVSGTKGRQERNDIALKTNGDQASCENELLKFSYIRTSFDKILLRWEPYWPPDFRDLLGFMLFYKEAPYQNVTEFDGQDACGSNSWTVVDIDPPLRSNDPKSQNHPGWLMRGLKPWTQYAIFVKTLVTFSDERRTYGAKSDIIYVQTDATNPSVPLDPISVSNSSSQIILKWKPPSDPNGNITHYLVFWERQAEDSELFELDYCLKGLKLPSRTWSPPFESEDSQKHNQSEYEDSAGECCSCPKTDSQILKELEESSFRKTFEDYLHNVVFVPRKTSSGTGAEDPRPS
Insulin receptor (Homo sapiens), sequence (P06213 763-1382 limits assumed): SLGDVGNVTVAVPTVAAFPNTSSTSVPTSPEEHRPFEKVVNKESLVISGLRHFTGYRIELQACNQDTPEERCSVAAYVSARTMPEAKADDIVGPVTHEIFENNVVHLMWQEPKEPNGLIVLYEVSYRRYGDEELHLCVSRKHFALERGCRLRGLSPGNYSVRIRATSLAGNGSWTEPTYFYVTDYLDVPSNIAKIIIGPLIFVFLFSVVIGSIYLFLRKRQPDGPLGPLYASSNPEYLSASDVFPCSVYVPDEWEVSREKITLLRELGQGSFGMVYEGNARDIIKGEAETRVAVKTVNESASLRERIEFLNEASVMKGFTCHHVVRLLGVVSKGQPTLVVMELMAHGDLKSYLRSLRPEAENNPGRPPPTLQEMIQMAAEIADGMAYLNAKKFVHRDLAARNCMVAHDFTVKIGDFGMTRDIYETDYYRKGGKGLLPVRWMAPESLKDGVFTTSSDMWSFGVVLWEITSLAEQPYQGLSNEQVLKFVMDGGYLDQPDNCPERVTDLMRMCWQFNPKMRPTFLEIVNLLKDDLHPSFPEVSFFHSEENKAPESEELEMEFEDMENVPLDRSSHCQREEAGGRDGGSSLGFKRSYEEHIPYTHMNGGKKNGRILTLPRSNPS
Insulin receptor-related protein (Homo sapiens), sequence (P14616 27-742 limits assumed): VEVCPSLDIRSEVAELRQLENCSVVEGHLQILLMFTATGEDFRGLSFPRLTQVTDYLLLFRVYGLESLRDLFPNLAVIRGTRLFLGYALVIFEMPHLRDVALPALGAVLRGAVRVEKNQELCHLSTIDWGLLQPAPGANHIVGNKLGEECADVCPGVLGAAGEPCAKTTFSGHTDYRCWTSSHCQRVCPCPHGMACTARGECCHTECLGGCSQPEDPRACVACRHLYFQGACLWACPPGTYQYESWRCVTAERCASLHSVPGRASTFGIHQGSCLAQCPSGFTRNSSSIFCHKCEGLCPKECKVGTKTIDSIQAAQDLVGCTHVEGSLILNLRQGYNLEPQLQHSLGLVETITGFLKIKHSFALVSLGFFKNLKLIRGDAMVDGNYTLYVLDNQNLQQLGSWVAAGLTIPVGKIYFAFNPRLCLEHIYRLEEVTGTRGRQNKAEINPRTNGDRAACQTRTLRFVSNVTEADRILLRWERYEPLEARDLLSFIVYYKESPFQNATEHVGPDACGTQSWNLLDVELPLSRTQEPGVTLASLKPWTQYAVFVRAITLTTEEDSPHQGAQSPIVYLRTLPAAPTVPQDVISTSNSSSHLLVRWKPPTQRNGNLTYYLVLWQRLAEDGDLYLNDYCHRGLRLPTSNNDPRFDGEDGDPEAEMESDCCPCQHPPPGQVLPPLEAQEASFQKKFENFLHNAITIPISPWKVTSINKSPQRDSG
Insulin receptor-related protein (Homo sapiens), sequence (P14616 747-1297 limits assumed): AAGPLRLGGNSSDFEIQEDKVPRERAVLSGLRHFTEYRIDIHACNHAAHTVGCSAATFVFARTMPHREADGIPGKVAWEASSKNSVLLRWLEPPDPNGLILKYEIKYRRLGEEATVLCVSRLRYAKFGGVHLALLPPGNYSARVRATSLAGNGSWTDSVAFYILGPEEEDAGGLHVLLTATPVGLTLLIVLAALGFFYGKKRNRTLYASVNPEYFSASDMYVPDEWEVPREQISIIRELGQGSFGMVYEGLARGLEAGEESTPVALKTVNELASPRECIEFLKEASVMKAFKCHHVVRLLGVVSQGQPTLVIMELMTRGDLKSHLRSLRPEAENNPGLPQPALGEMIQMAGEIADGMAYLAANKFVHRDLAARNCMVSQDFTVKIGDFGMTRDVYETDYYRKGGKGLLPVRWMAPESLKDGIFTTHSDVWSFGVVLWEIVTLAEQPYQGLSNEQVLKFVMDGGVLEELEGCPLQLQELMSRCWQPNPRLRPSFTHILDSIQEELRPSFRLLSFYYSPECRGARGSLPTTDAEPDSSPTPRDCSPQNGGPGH
Tyrosine-protein kinase Fyn (Homo sapiens), sequence (P06241 2-537 limits assumed): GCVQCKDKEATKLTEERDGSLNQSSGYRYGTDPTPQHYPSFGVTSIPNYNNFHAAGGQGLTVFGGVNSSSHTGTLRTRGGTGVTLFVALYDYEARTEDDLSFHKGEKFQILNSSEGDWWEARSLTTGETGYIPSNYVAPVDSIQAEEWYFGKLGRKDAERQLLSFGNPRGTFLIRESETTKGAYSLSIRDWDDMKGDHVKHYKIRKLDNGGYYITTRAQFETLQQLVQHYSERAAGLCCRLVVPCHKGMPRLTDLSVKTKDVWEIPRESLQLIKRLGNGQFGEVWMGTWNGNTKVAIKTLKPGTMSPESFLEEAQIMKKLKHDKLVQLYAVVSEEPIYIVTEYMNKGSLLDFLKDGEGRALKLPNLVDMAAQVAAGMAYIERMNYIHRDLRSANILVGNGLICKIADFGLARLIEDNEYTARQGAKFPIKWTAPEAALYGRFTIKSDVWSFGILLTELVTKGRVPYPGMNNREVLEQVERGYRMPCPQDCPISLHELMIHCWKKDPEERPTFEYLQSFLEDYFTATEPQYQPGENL

Row | Structure (SMILES) | inhibition [1] [%] | inhibition [2] [%] | inhibition [3] [%] | inhibition [4] [%] | inhibition [5] [%] | inhibition [6] [%] | inhibition [7] [%] | inhibition [8] [%] | inhibition [9] [%] | inhibition [10] [%]
1 | CCN1CCC(CC(=O)Nc2n[nH]c3nnc(-c4cccc(F)c4F)cc23)CC1 | 3.55 | 3.51 | 1.32 | 0.88 | 2.99 | 1.72 | 4.05 | 1.41 | 0.88 | -1.01
2 | COC(=O)Nc1nc2ccc(Oc3ccc(NC(=O)Nc4cccc(Cl)c4)cc3)cc2[nH]1 | 2.41 | 3.38 | 2.91 | 3.52 | 2.1 | -1.15 | 0.68 | -1.26 | -0.57 | 0.74
3 | COc1cc(N2CCN(C(C)C)CC2)ccc1Nc1nc(Nc2ccc(F)cc2C(N)=O)c2cc[nH]c2n1 | 9.69 | 3.05 | 7.94 | 101 | 101 | 103 | 102 | 76.1 | 96.7 | 2.65
4 | COC(=O)Nc1nc2ccc(S(=O)(=O)c3ccc(NC(=O)Nc4cc(C(F)(F)F)ccc4F)cc3)cc2[nH]1 | 1.28 | 3.3 | 7.43 | 1.19 | 1.62 | 0.84 | 1.88 | 0.18 | 1.09 | 1.08
5 | CN1CCC(n2cnc(-c3ccc(F)cc3)c2-c2ccnc(Nc3ccccc3)n2)CC1 | 8.11 | 4.85 | 11.1 | 1.01 | 1.68 | 1.5 | 0.39 | 0.31 | 2.49 | 0.83
6 | CCN(CC)S(=O)(=O)c1ccc(OC)c(Nc2ncc(-c3ccccc3)o2)c1 | 45.2 | 7.41 | 28.1 | 7.86 | 7.98 | 2.78 | 2.35 | 0.57 | 0.72 | 0.31
7 | COc1ccc2c(-c3ccnc(Nc4cccc(OC(F)(F)F)c4)n3)cnn2n1 | 7.69 | 5.89 | 11.3 | 3.31 | 5.36 | 4.34 | 8.18 | 4.74 | 3.42 | 1.46
8 | COc1cc(/C=N/Nc2ncnc3[nH]ncc23)ccc1O | 41.2 | 11.1 | 54.2 | 3.46 | 12.5 | 5.52 | 15.3 | 3.28 | 3.65 | 1.29
9 | CCn1c(-c2nonc2N)nc2cnc(Oc3cccc(NC(=O)c4ccc(N(C)C)cc4)c3)cc21 | 1.97 | 4.12 | 4.03 | -0.26 | 0.33 | 2.97 | 3.14 | -0.46 | 0.53 | 0.98
10 | Nc1ncc(-c2cccc(S(N)(=O)=O)c2)c2scc(-c3ccc(F)c(Cl)c3)c12 | 32.6 | 28.2 | 76.1 | 0.87 | 1.23 | -0.93 | 1.76 | 2.94 | 4.45 | 0.53
11 | CC1=C(C(=O)Nc2cc(Cl)c3[nH]ncc3c2)C(c2ccc(C(F)(F)F)cc2)CC(=O)N1 (stereo not given) | 4.45 | 4.68 | 6.23 | 2.66 | 2.67 | 5.06 | 6.02 | 0.76 | 1.79 | 1.11
12 | c1ccc(-c2nc3n(c2-c2ccc4c(c2)OCO4)CCC3)nc1 | 2.79 | 2.86 | 0.81 | 9.41 | 8.89 | 4.57 | 3.26 | 0.08 | 1.11 | 0.42
13 | Fc1cccc(COc2ccc(Nc3ncnc4sc(-c5ccco5)cc34)cc2Cl)c1 | 4.89 | 4.32 | 6.64 | 0.23 | 0.87 | 1.94 | 2.78 | 2.1 | 2.84 | 0.55
14 | CC(C)COC(=O)c1ccc2c(c1)/C(=C/Nc1ccc(S(N)(=O)=O)cc1)C(=O)N2 | 71.6 | 4.68 | 38.5 | 0.52 | 1.72 | 2.06 | 2.17 | -3.52 | 0.22 | 0.34
15 | COc1ccc(-c2cc(-c3c[nH]nc3-c3ccccn3)ccn2)cc1 | 3.5 | 4.81 | 10.3 | 3.75 | 3.01 | 4.5 | 3.43 | 3.63 | 3.15 | 1.28
16 | CNC(=O)c1cc(-c2ccc(F)cc2)cc(-c2ccc(S(=O)(=O)N3CCCC3)cc2)c1N | 5.48 | 2.71 | 3.16 | 0.57 | 1.32 | 4.78 | 5.39 | -0.17 | 1.33 | 1.41
17 | COc1cc(Nc2nccc(Nc3ccc4c(C)n[nH]c4c3)n2)cc(OC)c1OC | 85.4 | 31.2 | 67.7 | 28 | 76.8 | 13.1 | 64.7 | 1.88 | 3.74 | 2.37
18 | CCc1nn2ncccc2c1-c1ccnc(NC2CC2)n1 | 5.07 | 5.27 | 5.74 | 1.94 | 2 | 2.33 | 4.74 | 2.32 | 1.77 | 1.28
19 | CN1CCC(n2cnc(-c3ccc(F)cc3)c2-c2ccnc(N)n2)CC1 | 7.42 | 3.15 | 7.9 | 0.43 | 3.19 | 2.01 | 5.41 | 0.89 | 1.43 | 1.04
20 | CCn1c(-c2nonc2N)nc2ccccc21 | 0.78 | 5.97 | 8.93 | 4.98 | 6.36 | 2.87 | 1.78 | 3.31 | 2.08 | 1.11
21 | O=S(=O)(CCNCc1ccc(-c2ccc3ncnc(Nc4ccc(OCc5cccc(F)c5)c(Cl)c4)c3c2)o1)c1ccccc1 | 4.09 | 7.05 | 8.65 | 4.87 | 7.55 | 3.73 | 6.24 | 4.04 | 4.07 | 0.82
22 | FC(F)(F)c1cccc(-c2nn3ncccc3c2-c2ccnc(Nc3ccc4c(c3)OCCO4)n2)c1 | 48.1 | 5.43 | 31.2 | -0.53 | 1.37 | -1.37 | 3.05 | 0.31 | 1.27 | 0.97
23 | NC(=O)c1sc(-n2cnc3ccc(C(F)(F)F)cc32)cc1OCc1ccccc1Br | 4.41 | 5.59 | 5.95 | 3.3 | 1.19 | 4.46 | 5.5 | 1.61 | 0.64 | 1.03
24 | CCOc1ccc2c(-c3ccnc(Nc4cccc(C(F)(F)F)c4)n3)cnn2n1 | 4.94 | 4.28 | 6.8 | -0.5 | 1.57 | 0.36 | 1.46 | 0.63 | 1 | 0.45
25 | c1ccc(COc2ccc(Nc3ncnc4ccc(-c5ccco5)cc34)cc2)cc1 | 3.93 | 1.03 | 1.93 | -0.83 | -0.77 | 0.94 | 0.94 | 0.38 | 0.28 | -0.91
26 | CC(C)(CO)CNC(=O)c1ccc2c(c1)/C(=N/Nc1ccc(S(N)(=O)=O)cc1)C(=O)N2 | 53.7 | 0.91 | 21.2 | -4.8 | -2.3 | -1.59 | -0.37 | -2 | -2.31 | -1.6
27 | COc1ccc(CNC(=O)c2ccc(-c3cc(-c4nnc(C)o4)ccc3C)cc2)cc1 | 2.79 | 5.56 | 4.62 | -2.65 | 0.47 | 0.9 | 0.55 | 0.27 | 0.52 | 2.25
28 | N#Cc1c(NC(=O)CN2CCOCC2)sc2c1CCCC2 | 8.48 | 2.96 | 8.43 | 4.81 | 5.33 | 13.2 | 8.64 | 3.54 | 3.5 | 1.1
29 | CC(=O)NCc1cccc(C#Cc2cncnc2Nc2ccc(OCc3cccc(F)c3)c(Cl)c2)c1 | 3.27 | 2.8 | 2.97 | 0.82 | 1.07 | 2.9 | 0.68 | -0.93 | -0.28 | 0.36
